Broadly, the AC50 is the midpoint of the concentration-response curve, whichever way the signal moves.

Our source for the AC50 and outcome values is PubChem BioAssay (EPA / NIEHS).

Assay [1] deals with Peroxisome proliferator-activated receptor gamma (Homo sapiens) (UniProt P37231). The experiment in a line: ATG_PPARg_TRANS: Attagene TRANS-FACTORIAL HepG2 Assay for human Peroxisome Proliferator-activated Receptor-gamma (PPARg) (AID 2283007). In short, it runs like this: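 HepG2 cells are transiently transfected with GAL4-UAS reporter units driven by chimeric NR-Gal4 fusions and dosed for 24 h. Reporter mRNA is quantified by RT-PCR, 6-FAM labelling, HpaI digestion and capillary electrophoresis. Induction is scored against DMSO.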
Sequence of Peroxisome proliferator-activated receptor gamma (Homo sapiens) (P37231 whole entry, looked up, the tested form may be a part): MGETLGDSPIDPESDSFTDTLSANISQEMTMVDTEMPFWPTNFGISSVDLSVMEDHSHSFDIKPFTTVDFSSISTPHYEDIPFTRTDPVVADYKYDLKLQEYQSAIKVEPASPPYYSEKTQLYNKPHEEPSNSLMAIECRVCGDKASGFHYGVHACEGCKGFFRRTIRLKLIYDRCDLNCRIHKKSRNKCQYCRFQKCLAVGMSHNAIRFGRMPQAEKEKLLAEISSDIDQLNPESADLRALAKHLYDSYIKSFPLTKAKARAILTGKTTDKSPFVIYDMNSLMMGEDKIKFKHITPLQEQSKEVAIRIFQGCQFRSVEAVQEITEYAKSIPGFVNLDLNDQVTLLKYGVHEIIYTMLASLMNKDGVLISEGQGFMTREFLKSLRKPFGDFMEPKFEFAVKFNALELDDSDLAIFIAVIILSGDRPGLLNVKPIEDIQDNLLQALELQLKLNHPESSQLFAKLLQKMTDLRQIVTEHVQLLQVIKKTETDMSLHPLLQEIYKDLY

In assay [2] the target is Nuclear receptor subfamily 1 group I member 2 (Homo sapiens) (UniProt O75469). The experiment in a line: ATG_PXR_TRANS: Attagene TRANS-FACTORIAL HepG2 Assay for human Pregnane X Receptor (PXR) (AID 2283008). The essentials:
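HepG2 transfected (FuGene 6) with GAL4-UAS reporter units + PXR-Gal4 chimera; dosed 24 h. Total RNA → oligo(dT) RT → PCR → 6-FAM primer extension → HpaI cut → CE. Gain-of-signal vs DMSO.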

Assay [3] addresses human RAR-related Orphan Receptor beta (RORb), RORB (gene 6096) (UniProt Q92753). The experiment in a line: ATG_RORb_TRANS: Attagene TRANS-FACTORIAL HepG2 Assay for human RAR-related Orphan Receptor beta (RORb) (AID 2283010). In short, it runs like this: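 Read-out is reporter mRNA induction, quantified by RT-PCR with fluorescent capillary electrophoresis, 24 h post-dose in transiently transfected HepG2 expressing exogenous NR-Gal4 chimera. Activity fitted upward versus DMSO.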

Assay [4] has as its target Retinoic acid receptor RXR-alpha (Homo sapiens) (UniProt P19793). Briefly: ATG_RXRa_TRANS: Attagene TRANS-FACTORIAL HepG2 Assay for human Retinoid X Receptor alpha (RXRa) (AID 2283012). In short, it runs like this:
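TRANS format reporting activity of exogenous RXRa-Gal4 chimera in transiently transfected HepG2, 24 h exposure. Reporter transcripts quantified by RT-PCR with capillary electrophoresis, with gain of signal scored relative to DMSO.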

In assay [5] the target is human Retinoid X Receptor beta (RXRb), RXRB (gene 6257) (UniProt P28702). Briefly: ATG_RXRb_TRANS: Attagene TRANS-FACTORIAL HepG2 Assay for human Retinoid X Receptor beta (RXRb) (AID 2283013). In short, it runs like this: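 Readout is reporter transcript induction after 24 h dosing. It is measured by RT-PCR of total RNA followed by fluorescent capillary electrophoresis. HepG2 liver cells carry transfected multiple reporter units driven by an exogenous RXRb-Gal4 fusion; activity is relative to DMSO.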
Sequence of human Retinoid X Receptor beta (RXRb), RXRB (gene 6257) (P28702 whole entry, looked up, the tested form may be a part): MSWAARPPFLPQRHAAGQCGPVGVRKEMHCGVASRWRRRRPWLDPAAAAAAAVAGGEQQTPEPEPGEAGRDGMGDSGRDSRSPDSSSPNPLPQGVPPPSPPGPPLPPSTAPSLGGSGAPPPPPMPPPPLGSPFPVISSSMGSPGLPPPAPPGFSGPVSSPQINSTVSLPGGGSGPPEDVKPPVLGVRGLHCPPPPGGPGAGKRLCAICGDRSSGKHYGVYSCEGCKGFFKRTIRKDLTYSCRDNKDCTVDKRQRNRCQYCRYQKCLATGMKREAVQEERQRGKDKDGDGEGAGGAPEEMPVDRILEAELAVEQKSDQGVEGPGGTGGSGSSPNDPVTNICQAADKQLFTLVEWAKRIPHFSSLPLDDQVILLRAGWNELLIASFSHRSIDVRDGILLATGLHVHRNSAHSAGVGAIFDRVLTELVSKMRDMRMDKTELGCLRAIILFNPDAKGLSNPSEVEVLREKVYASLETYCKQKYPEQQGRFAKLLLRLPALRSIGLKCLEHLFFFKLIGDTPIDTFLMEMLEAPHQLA

In assay [6] the target is human Vitamin D Receptor (VDR), VDR (gene 7421) (UniProt P11473). Briefly: ATG_VDR_TRANS: Attagene TRANS-FACTORIAL HepG2 Assay for human Vitamin D Receptor (VDR) (AID 2283022). In short, it runs like this: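 Multiplexed TRANS reporter in HepG2; 24 h treatment; reporter mRNA by RT-PCR plus capillary electrophoresis; upregulation scored relative to DMSO.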
Sequence of human Vitamin D Receptor (VDR), VDR (gene 7421) (P11473 whole entry, looked up): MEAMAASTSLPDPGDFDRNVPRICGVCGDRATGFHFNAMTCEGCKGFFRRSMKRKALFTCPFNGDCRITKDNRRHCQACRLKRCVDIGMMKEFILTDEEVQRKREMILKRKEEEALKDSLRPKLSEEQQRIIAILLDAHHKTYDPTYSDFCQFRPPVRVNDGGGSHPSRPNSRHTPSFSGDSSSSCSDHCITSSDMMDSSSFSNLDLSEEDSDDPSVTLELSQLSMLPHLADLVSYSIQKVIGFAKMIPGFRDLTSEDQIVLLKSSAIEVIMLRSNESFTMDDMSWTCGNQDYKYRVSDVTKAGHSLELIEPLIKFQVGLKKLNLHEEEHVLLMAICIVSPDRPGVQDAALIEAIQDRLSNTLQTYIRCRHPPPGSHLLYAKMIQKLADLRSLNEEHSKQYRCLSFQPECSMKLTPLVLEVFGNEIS
Assay [7] in a line: BSK_3C_Proliferation: Cell Proliferation Assessment in the BioMAP Diversity Plus: 3C Assay (AID 2283006; active means hit-call score of the fitted dose curve at least 0.9, where 1 is the maximum; inactive means score below 0.9;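 on AC50: potency may reflect either rise or fall in cell number versus DMSO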). As to conditions: primary human endothelial cells (HUVEC). The essentials:
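Proliferation as total protein: sulforhodamine B (0.1%) stain of TCA-fixed subconfluent human umbilical vein endothelial cells, absorbance 560 nm, 48 h after dosing. Activity fitted in both directions against DMSO baseline.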

Assay [8] has as its target human Thyroid Receptor alpha (THRa1), THRA (gene 7067) (UniProt P10827). Briefly: ATG_THRa1_TRANS: Attagene TRANS-FACTORIAL HepG2 Assay for human Thyroid Receptor alpha (THRa1) (AID 2283014). In short, it runs like this: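 Measured here is mRNA from a GAL4-UAS reporter in transfected HepG2 cells carrying a Gal4-fused receptor, 24 h post-dose. DMSO served as negative control and baseline.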

Read-out in assay [9]: E-selectin (Homo sapiens) (UniProt P16581)
The experiment in a line: BSK_3C_Eselectin: BioMAP Diversity Plus: 3C Assay for Eselectin Biomarker Activity (AID 2283015; active means hit-call score of the fitted dose curve at least 0.9, where 1 is the maximum; inactive means score below 0.9;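 on outcome: cell surface E-selectin protein quantified by ELISA 24 h after dosing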). The following applies: primary human endothelial cells (HUVEC); actives raise or lower the signal. In short, it runs like this:
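Endpoint derived by bidirectional fitting against DMSO vehicle; signal is ELISA-detected E-selectin from primary HUVEC at 24 h post-dosing, with parallel SRB staining (0.1% SRB, 560 nm) flagging cytotoxicity.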

Read-out in assay [10]: Interleukin-1 alpha (IL1a), IL1A (gene 3552)
The experiment in a line: BSK_BE3C_IL1a: BioMAP Diversity Plus: BE3C Assay for Interleukin-1 alpha (IL1a) Biomarker Activity (AID 2283016; active means hit-call score of the fitted dose curve at least 0.9, where 1 is the maximum; inactive means score below 0.9). As to conditions: primary human bronchial epithelial cells; actives raise or lower the signal. In short, it runs like this:
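IL-1a measured by ELISA after 24 h treatment of human primary bronchial epithelial cells, with gain or loss of signal fitted versus DMSO. Parallel cultures stained with SRB gauge overt cytotoxicity.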

Read-out in assay [11]: Monocyte Chemoattractant Protein-1 (MCP1), CCL2 (gene 6347)
Briefly: BSK_3C_MCP1: BioMAP Diversity Plus: 3C Assay for Monocyte Chemoattractant Protein-1 (MCP1) Biomarker Activity (AID 2283017; active means hit-call score of the fitted dose curve at least 0.9, where 1 is the maximum; inactive means score below 0.9). As to conditions: primary human endothelial cells (HUVEC); actives raise or lower the signal. The essentials: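 Using human vascular primary endothelium, researchers measured MCP-1 by ELISA 24 h after treatment, with DMSO serving as negative control for bidirectional fitting.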

Read-out in assay [12]: Monocyte Chemoattractant Protein-1 (MCP1), CCL2 (gene 6347)
The experiment in a line: BSK_4H_MCP1: BioMAP Diversity Plus: 4H Assay for Monocyte Chemoattractant Protein-1 (MCP1) Biomarker Activity (AID 2283018; active means hit-call score of the fitted dose curve at least 0.9, where 1 is the maximum; inactive means score below 0.9). The following applies: primary human endothelial cells (HUVEC); actives raise or lower the signal. In short, it runs like this:
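ELISA of MCP-1 (CCL2) 24 h after chemical dosing of HUVEC in the BioMAP 4H system. Gain or loss versus DMSO fitted; parallel SRB staining (560 nm) tracked overt cytotoxicity.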

Read-out in assay [13]: Human Leukocyte Antigen - DR isotype (HLADR), HLA-DRA (gene 3122)
The experiment in a line: BSK_3C_HLADR: BioMAP Diversity Plus: 3C Assay for Human Leukocyte Antigen - DR isotype (HLADR) Biomarker Activity (AID 2283019; active means hit-call score of the fitted dose curve at least 0.9, where 1 is the maximum; inactive means score below 0.9;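 on outcome: ELISA of cell-surface HLA-DR on HUVEC 24 h after dosing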). The following applies: primary human endothelial cells (HUVEC); actives raise or lower the signal. The essentials:
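Compound added to primary HUVEC cultures, 24 h incubation, then HLA-DR determined by ELISA; endpoint derived by bidirectional fitting relative to DMSO negative control.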

A short description of assay [14]: BSK_3C_SRB: Viability Assessment in the BioMAP Diversity Plus: 3C Assay (AID 2283023; active means hit-call score of the fitted dose curve at least 0.9, where 1 is the maximum; inactive means score below 0.9;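 further: cells read 24 h after compound dosing; fitted both ways against DMSO so a hit may be signal rise or drop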). The following applies: primary human endothelial cells (HUVEC). In short, it runs like this:
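Overt cytotoxicity is gauged in parallel confluent HUVEC cultures by SRB total-protein staining at the time of biomarker measurement, 24 h after dosing. Gain or loss of signal is fitted versus DMSO.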

Assay [15] concerns the target human RAR-related Orphan Receptor gamma (RORg), RORC (gene 6097) (UniProt P51449). Briefly: ATG_RORg_TRANS: Attagene TRANS-FACTORIAL HepG2 Assay for human RAR-related Orphan Receptor gamma (RORg) (AID 2283011).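 On AC50: potency for induction of reporter transcripts above DMSO so activators.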 In short, it runs like this: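 Chimeric RORg-Gal4 transactivation in transfected HepG2; 24 h exposure; RT-PCR/capillary electrophoresis readout of reporter mRNA, DMSO baseline.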

Read-out in assay [16]: Monokine induced gamma interferon (MIG), CXCL9 (gene 4283)
The experiment in a line: BSK_3C_MIG: BioMAP Diversity Plus: 3C Assay for Monokine induced gamma interferon (MIG) Biomarker Activity (AID 2283021; active means hit-call score of the fitted dose curve at least 0.9, where 1 is the maximum; inactive means score below 0.9). As to conditions: primary human endothelial cells (HUVEC); actives raise or lower the signal. The essentials:
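ELISA measurement of MIG in human umbilical vein endothelial cells 24 h after treatment. Cytotoxicity tracked by SRB staining in parallel cultures; gain or loss of signal fitted relative to DMSO.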

Inconclusive results are not listed. Activity calls are given as the source filed them. How the source made its calls, unless noted: active means hit-call score of the fitted dose curve at least 0.9, where 1 is the maximum; inconclusive means response in the unintended direction; inactive means score below 0.9.

Sequence of human RAR-related Orphan Receptor beta (RORb), RORB (gene 6096) (Q92753 whole entry, looked up, the tested form may be a part): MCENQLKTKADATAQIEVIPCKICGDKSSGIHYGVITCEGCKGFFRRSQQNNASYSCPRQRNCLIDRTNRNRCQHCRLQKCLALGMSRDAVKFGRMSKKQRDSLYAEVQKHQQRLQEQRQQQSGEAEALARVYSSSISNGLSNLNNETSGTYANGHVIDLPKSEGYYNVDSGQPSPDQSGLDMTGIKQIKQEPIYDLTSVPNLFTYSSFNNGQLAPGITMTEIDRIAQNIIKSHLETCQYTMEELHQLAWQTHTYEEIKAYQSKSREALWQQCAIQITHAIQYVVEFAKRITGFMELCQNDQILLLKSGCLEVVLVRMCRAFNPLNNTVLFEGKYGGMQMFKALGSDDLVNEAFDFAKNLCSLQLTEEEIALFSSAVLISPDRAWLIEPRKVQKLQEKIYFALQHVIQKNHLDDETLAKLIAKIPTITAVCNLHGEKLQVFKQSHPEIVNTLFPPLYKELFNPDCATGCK
Sequence of Nuclear receptor subfamily 1 group I member 2 (Homo sapiens) (O75469 whole entry, looked up, the tested form may be a part): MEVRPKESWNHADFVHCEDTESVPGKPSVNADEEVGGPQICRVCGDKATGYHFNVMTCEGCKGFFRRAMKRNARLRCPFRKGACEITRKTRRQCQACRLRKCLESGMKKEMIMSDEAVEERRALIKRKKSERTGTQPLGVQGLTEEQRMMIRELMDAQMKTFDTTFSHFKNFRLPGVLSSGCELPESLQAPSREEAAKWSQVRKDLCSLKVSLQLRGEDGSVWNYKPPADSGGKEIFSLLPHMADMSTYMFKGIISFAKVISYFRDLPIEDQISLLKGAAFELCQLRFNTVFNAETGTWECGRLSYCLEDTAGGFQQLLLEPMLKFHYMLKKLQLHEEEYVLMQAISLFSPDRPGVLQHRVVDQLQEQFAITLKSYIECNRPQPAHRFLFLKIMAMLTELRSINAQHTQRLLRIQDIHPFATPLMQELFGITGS
Sequence of E-selectin (Homo sapiens) (P16581 whole entry, looked up): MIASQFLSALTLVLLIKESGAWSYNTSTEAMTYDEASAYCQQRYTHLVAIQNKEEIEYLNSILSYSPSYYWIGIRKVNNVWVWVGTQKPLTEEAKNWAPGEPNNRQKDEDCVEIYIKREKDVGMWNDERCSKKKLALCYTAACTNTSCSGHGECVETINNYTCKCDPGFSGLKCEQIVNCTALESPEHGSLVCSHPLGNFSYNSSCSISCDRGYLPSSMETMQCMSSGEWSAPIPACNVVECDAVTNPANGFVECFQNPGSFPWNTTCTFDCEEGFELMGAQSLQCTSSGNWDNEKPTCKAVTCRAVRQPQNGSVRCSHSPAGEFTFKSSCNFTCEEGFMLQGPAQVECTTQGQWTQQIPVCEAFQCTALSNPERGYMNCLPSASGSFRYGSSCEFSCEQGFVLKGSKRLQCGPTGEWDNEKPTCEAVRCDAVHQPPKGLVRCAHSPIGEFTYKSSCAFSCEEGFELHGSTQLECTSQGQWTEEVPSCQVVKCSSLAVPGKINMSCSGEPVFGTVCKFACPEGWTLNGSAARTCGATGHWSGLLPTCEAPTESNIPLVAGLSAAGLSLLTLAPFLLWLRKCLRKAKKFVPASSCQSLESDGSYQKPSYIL
Sequence of human Thyroid Receptor alpha (THRa1), THRA (gene 7067) (P10827 whole entry, looked up, the tested form may be a part): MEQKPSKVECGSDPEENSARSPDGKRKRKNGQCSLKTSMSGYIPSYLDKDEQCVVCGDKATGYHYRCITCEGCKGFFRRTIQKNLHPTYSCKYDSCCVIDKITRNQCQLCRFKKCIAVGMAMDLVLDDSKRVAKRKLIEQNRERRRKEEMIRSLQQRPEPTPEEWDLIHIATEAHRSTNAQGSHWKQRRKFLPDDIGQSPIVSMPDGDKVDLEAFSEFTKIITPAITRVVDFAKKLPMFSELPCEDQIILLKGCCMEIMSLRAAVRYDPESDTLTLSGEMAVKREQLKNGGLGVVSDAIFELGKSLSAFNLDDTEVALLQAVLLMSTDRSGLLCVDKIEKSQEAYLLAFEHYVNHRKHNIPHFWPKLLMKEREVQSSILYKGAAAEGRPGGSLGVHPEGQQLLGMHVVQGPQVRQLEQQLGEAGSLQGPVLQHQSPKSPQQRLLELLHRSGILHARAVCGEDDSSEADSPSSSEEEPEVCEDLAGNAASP
Sequence of Retinoic acid receptor RXR-alpha (Homo sapiens) (P19793 whole entry, looked up, the tested form may be a part): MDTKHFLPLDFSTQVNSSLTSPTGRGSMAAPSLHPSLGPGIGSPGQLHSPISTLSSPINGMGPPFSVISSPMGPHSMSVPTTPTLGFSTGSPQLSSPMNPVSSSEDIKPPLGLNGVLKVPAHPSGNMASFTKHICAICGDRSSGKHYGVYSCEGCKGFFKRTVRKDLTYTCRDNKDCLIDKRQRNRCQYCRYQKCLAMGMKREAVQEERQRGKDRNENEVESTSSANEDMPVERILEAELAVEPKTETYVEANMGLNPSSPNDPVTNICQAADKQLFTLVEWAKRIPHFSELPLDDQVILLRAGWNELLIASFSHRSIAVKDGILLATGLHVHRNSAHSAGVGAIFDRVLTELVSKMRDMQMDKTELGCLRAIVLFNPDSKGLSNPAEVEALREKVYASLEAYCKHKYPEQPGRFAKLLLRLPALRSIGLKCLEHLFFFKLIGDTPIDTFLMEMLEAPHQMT
Sequence of human RAR-related Orphan Receptor gamma (RORg), RORC (gene 6097) (P51449 whole entry, looked up, the tested form may be a part): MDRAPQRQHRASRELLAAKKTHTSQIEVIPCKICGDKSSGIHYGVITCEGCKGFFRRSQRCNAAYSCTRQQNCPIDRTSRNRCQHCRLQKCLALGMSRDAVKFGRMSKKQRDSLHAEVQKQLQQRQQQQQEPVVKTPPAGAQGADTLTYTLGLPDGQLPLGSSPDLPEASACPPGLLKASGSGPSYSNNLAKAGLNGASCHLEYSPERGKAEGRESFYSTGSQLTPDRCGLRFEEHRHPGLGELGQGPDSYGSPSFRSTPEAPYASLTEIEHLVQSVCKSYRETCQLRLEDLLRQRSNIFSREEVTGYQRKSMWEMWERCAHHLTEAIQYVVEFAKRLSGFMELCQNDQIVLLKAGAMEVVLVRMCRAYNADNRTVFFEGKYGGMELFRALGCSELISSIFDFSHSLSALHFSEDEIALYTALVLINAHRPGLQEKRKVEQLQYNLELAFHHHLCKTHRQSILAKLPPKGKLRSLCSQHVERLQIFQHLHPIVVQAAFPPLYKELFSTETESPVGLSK

Take `c1cc[c]([Hg][c]2ccccc2)cc1`: the concentration at half-maximal activity (AC50) in assay [1] was 25.2 µM (active). The outcome in assay [2], in [3], in assay [4], in assay [5] and in assay [6] was inactive.
On to `C[C@@H]1C[C@@H]([C@H](O)CC2CC(=O)NC(=O)C2)C(=O)[C@@H](C)C1`, for which the AC50 in assay [7] was 2.9 µM (active); in assay [9], 2.4 µM (active); in assay [10], 10.7 µM (active); in assay [11] it was 8.41 µM (active); in assay [12] it was 4.06 µM (active); in assay [13], 3.85 µM (active). Besides, the AC50 in [14] is 4.82 µM (active). In addition, the outcome in assay [2], in assay [3], in assay [5] and in [8] was inactive.
With `ClCc1ccccn1`, the molecule was classed as inactive in assay [1], in assay [2], in [3], in assay [4], in assay [8] and in [6].
As for `Cc1cc(Cl)ccc1O[C@H](C)C(=O)O`, the AC50 in [1] was 37.4 µM (active). Also, the call in assay [2] and in assay [3] was inactive.
`Clc1ccc(COC(Cn2ccnc2)c2ccc(Cl)cc2Cl)cc1` (stereo not given): the figures for the AC50 in assay [1], in assay [2] and in [5] were 4.84 µM (active), 0.44 µM (active) and 0.103 µM (active), respectively. Moreover, in assay [4], the molecule was classed as inactive.
With `CC(=O)C(Cl)C(=O)N(C)C` (stereo not given), the AC50 in [7], in assay [9], in assay [10], in [11] and in assay [12] was 20 µM (active) in each case. Also, the call in [2], in assay [3], in assay [15], in assay [4], in [5] and in assay [8] was inactive. Further, the molecule was classed as inactive in assay [6] and in assay [14].
For the molecule `O=C(O)CCC(F)(C(F)(F)F)C(F)(F)F`, the result in [7], in assay [9], in [10], in assay [11], in assay [12] and in [13] was inactive. In addition, the result in assay [16] and in [14] was inactive.
As for `ClCCBr`, the molecule was classed as inactive in assay [1], in assay [2], in [3], in assay [15], in assay [4] and in [5].
In the case of `Cc1ccccc1C(=O)Nc1cccc(OC(C)C)c1`, the AC50 in assay [1] is 27.9 µM (active); in [2], 2.62 µM (active). The outcome in assay [4] and in assay [5] was inactive.
Turning to `O=S(=O)(c1ccc(Cl)cc1)c1ccc(Cl)cc1`, the result in [7], in assay [4], in [8], in assay [9], in assay [10] and in assay [11] was inactive. For the same molecule, the outcome in assay [12], in assay [13], in [6] and in assay [14] was inactive. For the same molecule, the AC50 in assay [2] was 7 µM (active).
For `CCCCCCCCSC(=O)Oc1cc(Cl)nnc1-c1ccccc1`, in assay [1], the AC50 was 24.3 µM (active). Further, the outcome in [2], in [15], in [5] and in [6] was inactive.
As for `O=C(CCl)CCl`, the molecule was classed as inactive in [1], in [2], in [3], in [4], in [5] and in assay [8]. The result in assay [6] was inactive. The AC50 in assay [15] was 60.1 µM (active).
